Assay results taken from the supplement of paper PMC11732987, “Enantioselective OTUD7B fragment discovery through chemoproteomics screening and high-throughput optimisation” (Communications Chemistry, 2025).

How the values were obtained:
Test in all cases: log2 ratio of Biotin-Ahx-Ub-VS probe labelling (fragment/DMSO); higher = less target engagement (more negative = stronger competition), active = hit call of the paper (q ≤ 0.05, log2 ratio ≤ -1)
Settings in all cases: compound concentration: 200 uM; treatment time: 3 h
USP42 = target: T1, USP42 (UniProt Q9H9J4)
T1 sequence (whole entry): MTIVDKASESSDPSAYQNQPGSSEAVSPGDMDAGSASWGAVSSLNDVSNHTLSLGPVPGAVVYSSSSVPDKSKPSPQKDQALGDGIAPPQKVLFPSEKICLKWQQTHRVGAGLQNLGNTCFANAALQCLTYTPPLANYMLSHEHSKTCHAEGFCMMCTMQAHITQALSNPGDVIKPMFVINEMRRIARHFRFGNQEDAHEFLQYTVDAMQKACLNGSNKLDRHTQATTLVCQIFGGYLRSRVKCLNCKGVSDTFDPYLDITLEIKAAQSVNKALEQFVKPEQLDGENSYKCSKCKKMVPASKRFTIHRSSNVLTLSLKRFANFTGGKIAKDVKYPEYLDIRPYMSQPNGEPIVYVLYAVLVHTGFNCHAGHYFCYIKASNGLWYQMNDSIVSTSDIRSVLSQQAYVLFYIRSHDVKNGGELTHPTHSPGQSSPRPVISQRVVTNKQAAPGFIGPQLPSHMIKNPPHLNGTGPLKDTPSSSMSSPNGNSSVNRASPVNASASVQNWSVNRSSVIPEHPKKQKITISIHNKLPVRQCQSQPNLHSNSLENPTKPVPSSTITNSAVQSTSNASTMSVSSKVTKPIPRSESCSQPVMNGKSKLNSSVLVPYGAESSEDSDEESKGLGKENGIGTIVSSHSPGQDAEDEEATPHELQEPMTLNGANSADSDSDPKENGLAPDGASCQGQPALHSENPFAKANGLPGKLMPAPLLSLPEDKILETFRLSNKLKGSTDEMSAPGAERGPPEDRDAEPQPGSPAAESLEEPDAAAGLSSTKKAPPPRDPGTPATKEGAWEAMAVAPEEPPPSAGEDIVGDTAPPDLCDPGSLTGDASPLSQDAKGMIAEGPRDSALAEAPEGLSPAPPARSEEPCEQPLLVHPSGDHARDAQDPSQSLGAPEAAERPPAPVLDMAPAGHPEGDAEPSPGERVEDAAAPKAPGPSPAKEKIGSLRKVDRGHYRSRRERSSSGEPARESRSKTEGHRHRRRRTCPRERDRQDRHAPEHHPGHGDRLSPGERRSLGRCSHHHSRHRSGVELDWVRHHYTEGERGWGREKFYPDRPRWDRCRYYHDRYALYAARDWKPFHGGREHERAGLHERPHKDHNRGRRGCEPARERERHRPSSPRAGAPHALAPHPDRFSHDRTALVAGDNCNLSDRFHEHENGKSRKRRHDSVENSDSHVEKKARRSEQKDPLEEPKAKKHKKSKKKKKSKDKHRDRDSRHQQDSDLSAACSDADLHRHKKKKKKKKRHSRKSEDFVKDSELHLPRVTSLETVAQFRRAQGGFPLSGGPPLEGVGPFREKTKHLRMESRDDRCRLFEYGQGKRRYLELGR
Method in brief: (§1)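 HEK293T lysate (495 µg per sample, in Tris/CHAPS/IGEPAL buffer with protease inhibitors) was exposed in triplicate for 3 h to fragment at 200 µM or to vehicle, then to Biotin-Ahx-Ub-VS at 0.5 µM final for 1 h. Labelled DUBs were enriched on NeutrAvidin, digested with LysC and trypsin, and analysed by diaPASEF LC-MS/MS. Spectronaut label-free quantities were normalised to the global median, and values are average log2 ratios of fragment over vehicle from an unpaired t-test. Only proteins with ≥2 unique peptides were used.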

USP46 = USP46 (UniProt P62068)
Method in brief: as §1

USP47 = target: T2, USP47 (UniProt Q96K76)
T2 sequence (whole entry): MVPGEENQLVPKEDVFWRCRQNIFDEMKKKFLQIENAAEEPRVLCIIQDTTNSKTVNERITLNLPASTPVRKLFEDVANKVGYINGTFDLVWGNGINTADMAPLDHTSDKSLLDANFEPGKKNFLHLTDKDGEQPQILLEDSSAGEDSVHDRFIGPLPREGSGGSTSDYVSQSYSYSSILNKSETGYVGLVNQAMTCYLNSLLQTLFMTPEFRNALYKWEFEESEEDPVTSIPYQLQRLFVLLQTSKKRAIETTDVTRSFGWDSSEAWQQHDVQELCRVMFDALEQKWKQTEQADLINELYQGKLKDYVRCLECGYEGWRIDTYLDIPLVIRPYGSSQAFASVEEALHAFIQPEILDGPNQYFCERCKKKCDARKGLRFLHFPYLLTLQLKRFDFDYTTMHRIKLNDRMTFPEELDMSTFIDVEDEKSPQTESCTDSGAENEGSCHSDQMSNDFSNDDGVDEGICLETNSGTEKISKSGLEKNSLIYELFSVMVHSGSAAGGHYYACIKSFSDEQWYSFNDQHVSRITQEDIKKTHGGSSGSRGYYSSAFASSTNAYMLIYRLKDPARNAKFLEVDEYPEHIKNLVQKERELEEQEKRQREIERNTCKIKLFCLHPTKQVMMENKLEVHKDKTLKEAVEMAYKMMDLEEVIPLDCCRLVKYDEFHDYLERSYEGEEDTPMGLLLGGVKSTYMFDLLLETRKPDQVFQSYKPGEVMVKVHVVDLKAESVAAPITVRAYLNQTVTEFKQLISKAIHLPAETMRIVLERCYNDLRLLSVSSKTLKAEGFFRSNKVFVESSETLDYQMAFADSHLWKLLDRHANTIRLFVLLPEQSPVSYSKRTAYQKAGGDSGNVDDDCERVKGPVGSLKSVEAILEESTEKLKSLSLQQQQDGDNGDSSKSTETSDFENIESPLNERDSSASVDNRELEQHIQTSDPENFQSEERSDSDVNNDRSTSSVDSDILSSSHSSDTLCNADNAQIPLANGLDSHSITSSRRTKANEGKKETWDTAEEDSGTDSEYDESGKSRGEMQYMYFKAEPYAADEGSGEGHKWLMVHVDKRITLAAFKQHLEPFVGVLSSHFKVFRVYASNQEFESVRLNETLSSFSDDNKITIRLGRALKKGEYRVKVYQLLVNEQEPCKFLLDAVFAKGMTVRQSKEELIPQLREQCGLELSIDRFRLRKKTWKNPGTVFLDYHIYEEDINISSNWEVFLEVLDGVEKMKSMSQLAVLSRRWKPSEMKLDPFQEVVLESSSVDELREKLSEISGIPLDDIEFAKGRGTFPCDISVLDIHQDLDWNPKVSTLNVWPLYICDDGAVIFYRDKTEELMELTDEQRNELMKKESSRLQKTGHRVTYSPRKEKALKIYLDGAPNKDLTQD
Method in brief: as §1

USP48 = target: T3, USP48 (UniProt Q86UV5)
T3 sequence (whole entry): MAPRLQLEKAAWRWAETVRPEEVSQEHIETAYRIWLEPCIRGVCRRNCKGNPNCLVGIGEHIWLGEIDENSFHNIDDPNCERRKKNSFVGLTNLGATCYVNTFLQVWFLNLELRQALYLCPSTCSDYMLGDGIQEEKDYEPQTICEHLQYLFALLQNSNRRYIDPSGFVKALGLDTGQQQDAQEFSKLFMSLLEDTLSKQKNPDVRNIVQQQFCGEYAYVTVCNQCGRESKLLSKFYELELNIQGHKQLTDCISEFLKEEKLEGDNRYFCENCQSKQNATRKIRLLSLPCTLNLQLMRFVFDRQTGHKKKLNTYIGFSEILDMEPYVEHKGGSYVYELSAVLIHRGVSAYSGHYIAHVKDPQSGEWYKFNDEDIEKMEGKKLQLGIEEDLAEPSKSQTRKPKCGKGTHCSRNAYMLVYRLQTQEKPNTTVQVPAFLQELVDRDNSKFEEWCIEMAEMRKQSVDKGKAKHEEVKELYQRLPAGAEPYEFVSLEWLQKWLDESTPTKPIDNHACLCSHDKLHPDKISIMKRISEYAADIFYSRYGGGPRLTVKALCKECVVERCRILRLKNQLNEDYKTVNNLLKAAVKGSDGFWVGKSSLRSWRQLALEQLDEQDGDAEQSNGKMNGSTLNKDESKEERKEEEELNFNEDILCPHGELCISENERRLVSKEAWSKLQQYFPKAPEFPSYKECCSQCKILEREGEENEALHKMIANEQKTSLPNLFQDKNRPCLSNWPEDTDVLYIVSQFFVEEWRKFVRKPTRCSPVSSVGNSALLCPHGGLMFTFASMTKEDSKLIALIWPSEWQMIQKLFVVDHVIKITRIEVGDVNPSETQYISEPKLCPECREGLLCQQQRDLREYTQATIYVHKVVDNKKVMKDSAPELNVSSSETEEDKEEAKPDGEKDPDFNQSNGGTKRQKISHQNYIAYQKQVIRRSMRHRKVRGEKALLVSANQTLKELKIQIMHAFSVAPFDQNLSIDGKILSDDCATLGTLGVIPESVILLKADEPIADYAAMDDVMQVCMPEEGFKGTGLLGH
Method in brief: as §1

USP5 = target: T4, USP5 (UniProt P45974)
T4 sequence (whole entry): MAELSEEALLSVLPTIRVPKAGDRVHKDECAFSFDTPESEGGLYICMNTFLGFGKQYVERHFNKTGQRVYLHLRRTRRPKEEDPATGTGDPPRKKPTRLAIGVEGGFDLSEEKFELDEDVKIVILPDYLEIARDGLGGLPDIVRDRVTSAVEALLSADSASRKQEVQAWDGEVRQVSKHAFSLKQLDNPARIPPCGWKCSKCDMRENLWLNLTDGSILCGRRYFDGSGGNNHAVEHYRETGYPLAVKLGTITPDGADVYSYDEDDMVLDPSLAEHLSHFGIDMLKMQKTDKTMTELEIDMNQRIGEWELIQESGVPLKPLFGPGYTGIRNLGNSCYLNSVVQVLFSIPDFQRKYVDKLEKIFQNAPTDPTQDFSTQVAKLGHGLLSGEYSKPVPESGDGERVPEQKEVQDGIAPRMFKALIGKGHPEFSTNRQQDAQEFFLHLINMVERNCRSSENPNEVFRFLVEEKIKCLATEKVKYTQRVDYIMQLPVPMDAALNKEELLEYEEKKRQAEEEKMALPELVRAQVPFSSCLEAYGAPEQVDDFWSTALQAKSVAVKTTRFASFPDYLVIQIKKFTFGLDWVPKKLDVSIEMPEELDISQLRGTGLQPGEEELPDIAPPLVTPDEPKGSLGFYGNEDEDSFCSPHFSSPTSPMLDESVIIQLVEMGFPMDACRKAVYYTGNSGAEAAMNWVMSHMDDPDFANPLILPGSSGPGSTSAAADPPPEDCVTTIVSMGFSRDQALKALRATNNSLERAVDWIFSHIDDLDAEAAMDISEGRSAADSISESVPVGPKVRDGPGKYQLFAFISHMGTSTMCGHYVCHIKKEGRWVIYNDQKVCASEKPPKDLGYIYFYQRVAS
Method in brief: as §1

USP54 = USP54 (UniProt Q70EL1)
Method in brief: as §1

USP7 = USP7 (UniProt Q93009)
Method in brief: as §1

USP8 = target: T5, USP8 (UniProt P40818)
T5 sequence (whole entry): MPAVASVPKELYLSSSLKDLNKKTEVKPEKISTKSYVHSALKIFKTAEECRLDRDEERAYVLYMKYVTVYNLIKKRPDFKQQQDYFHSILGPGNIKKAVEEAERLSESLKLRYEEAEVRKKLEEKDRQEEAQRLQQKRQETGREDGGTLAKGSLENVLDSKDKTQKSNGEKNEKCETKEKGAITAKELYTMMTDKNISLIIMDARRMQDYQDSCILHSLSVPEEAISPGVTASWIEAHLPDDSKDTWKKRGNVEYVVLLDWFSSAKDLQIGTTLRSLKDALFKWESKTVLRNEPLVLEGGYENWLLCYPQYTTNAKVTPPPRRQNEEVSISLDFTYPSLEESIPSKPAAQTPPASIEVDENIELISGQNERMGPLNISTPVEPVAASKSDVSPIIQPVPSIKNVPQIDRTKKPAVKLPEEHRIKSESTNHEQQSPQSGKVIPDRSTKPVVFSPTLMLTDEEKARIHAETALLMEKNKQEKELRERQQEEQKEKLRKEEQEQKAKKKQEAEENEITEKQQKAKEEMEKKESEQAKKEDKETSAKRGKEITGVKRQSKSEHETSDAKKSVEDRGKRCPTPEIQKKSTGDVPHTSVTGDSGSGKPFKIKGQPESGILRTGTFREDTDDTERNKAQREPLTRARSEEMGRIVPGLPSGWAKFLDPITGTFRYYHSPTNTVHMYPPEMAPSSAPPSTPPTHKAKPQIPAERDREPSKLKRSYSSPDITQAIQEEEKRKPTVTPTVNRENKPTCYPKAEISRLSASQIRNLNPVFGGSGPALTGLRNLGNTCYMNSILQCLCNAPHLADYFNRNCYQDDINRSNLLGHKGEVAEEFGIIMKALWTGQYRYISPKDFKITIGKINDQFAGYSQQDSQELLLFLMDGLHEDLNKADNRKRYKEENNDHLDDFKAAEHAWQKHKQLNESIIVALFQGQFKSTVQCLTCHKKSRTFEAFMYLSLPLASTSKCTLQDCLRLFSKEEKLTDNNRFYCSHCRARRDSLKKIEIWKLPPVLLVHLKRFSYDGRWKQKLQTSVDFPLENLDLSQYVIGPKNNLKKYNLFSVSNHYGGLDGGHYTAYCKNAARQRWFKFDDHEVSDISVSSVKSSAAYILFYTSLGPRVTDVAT
Method in brief: as §1

USP9X = USP9X (UniProt Q93008)
Method in brief: as §1

UniProt O00487 = target: UniProt O00487
Method in brief: as §1

Measured: log2 ratio of Biotin-Ahx-Ub-VS probe labelling

Sequence of USP9X (Q93008 whole entry): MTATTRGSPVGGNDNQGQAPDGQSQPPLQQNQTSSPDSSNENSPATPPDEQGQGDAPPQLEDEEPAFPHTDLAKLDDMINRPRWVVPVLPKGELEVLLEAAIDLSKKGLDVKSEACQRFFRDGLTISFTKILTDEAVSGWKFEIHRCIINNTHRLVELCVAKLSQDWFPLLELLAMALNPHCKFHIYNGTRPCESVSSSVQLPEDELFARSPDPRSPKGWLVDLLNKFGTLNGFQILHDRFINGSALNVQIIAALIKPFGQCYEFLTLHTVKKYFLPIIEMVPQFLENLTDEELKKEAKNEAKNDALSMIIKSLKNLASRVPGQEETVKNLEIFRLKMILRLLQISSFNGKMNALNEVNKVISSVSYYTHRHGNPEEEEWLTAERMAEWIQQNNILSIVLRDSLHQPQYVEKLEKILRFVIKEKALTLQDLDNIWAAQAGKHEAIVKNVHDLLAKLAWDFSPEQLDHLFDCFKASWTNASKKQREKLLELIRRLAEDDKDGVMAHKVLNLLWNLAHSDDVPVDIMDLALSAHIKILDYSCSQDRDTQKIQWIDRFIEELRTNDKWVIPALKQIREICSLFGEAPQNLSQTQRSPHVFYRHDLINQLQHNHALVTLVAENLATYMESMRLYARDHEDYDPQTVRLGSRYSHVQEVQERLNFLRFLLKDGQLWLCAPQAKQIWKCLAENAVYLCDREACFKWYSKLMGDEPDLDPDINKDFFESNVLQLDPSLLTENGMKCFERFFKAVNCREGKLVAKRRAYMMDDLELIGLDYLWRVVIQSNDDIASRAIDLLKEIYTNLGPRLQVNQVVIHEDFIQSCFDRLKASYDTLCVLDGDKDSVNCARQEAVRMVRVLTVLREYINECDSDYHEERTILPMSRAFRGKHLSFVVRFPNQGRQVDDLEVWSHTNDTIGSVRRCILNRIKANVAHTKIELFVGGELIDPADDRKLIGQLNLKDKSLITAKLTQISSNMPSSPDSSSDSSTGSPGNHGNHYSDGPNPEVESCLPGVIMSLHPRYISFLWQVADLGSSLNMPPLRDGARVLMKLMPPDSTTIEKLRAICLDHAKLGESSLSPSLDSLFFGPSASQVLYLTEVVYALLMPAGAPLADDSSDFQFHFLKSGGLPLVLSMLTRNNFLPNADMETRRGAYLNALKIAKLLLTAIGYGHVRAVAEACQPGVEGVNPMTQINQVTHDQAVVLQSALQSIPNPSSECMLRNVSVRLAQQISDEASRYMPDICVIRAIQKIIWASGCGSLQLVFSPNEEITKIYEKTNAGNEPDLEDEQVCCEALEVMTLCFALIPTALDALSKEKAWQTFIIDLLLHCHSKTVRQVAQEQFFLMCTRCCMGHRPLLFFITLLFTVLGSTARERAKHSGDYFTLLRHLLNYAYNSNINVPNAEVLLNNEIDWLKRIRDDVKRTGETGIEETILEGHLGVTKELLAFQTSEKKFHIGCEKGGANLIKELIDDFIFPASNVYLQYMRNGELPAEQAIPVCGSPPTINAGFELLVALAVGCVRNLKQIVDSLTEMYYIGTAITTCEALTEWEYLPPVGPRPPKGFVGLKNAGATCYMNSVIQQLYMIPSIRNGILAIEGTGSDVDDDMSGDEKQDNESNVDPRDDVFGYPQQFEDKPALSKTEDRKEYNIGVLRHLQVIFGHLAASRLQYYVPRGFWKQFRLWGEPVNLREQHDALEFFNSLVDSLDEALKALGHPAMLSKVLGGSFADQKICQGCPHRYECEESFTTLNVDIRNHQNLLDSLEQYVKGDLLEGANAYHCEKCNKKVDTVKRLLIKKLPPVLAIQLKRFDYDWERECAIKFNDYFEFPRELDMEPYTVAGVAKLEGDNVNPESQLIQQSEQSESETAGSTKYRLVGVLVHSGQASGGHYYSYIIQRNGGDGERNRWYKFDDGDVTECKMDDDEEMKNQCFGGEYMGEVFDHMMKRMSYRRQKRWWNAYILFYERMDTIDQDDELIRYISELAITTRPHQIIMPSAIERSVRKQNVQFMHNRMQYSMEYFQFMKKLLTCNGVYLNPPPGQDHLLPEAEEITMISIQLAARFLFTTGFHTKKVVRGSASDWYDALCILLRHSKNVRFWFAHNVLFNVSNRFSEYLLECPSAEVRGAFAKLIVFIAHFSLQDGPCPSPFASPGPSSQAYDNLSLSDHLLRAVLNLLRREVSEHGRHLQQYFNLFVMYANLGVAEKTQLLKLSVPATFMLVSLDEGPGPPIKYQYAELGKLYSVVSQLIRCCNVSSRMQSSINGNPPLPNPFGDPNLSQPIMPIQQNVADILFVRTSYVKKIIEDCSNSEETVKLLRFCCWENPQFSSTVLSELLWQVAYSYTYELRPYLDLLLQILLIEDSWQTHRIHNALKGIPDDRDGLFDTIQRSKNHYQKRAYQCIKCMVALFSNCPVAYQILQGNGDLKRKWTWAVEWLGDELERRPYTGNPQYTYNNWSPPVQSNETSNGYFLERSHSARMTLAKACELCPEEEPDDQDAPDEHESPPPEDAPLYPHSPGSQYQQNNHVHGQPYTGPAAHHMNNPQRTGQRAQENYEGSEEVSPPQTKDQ
Sequence of USP54 (Q70EL1 whole entry): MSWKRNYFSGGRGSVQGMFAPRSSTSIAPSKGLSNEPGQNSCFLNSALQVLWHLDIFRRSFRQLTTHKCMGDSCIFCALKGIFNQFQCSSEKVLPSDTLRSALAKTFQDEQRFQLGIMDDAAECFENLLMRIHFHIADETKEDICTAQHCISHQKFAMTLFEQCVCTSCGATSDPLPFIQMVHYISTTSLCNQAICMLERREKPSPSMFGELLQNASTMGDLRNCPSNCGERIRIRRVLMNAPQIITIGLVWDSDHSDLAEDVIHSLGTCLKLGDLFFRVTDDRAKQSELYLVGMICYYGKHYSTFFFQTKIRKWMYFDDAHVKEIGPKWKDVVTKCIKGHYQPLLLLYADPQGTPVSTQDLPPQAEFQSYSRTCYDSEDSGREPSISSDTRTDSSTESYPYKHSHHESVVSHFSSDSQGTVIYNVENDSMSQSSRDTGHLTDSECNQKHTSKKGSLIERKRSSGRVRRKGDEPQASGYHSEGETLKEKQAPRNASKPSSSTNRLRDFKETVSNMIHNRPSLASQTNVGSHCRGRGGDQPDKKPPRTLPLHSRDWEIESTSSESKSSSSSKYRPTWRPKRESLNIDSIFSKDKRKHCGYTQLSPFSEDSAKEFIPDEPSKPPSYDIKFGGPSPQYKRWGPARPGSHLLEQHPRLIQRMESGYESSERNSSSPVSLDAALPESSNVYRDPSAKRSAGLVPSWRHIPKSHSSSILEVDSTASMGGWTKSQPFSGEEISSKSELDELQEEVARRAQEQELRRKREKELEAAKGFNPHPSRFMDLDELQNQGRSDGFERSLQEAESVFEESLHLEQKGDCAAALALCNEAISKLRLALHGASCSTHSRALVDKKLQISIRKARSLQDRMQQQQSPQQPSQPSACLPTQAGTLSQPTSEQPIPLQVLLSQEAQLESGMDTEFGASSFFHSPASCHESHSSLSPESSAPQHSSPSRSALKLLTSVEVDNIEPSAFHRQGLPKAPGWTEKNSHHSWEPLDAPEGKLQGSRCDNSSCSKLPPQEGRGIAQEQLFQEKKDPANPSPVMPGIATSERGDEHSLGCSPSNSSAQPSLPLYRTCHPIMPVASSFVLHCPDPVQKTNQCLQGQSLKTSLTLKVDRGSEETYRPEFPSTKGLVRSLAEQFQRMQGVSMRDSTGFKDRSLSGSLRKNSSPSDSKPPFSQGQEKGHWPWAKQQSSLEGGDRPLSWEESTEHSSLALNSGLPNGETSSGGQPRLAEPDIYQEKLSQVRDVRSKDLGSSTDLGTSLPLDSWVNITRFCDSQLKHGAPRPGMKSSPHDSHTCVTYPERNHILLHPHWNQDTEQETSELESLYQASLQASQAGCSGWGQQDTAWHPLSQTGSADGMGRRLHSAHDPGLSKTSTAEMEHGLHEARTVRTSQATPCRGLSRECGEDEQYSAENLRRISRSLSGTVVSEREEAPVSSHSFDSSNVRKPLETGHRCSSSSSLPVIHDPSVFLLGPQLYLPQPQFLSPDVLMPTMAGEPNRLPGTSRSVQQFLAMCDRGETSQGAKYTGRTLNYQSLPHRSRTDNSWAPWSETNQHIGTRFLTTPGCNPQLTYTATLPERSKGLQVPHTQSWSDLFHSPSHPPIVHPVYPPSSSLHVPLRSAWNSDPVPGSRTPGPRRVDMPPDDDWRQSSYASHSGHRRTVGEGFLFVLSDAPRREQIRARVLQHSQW
Sequence of UniProt O00487 (O00487 whole entry): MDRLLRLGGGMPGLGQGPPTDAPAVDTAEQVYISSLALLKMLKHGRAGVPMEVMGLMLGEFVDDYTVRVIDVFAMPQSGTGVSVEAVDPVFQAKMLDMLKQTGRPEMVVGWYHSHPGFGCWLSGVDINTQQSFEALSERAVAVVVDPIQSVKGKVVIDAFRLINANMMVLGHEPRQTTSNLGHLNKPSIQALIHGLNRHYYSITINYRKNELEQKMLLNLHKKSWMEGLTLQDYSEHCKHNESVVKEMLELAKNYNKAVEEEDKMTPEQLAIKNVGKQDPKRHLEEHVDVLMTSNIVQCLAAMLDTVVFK
Sequence of USP46 (P62068 whole entry): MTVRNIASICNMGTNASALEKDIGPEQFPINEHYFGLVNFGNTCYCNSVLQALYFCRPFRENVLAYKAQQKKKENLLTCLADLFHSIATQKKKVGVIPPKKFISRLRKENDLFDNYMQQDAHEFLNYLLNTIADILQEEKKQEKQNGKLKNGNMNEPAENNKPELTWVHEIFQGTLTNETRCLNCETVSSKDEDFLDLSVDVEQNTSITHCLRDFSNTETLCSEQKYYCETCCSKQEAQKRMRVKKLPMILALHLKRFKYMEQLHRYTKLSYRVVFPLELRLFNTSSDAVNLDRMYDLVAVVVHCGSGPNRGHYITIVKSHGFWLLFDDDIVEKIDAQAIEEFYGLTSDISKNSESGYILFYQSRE

CCN(Cc1ccc(C#N)cc1F)C(=O)CCl
active: USP48 -1.26 | USP7 -1.26
inactive: USP42 -0.249 | USP46 -0.114 | USP47 -0.791 | USP5 0.258 | USP54 0.521 | USP8 -0.229 | USP9X -0.229 | UniProt O00487 -0.0587
